PubChem BioAssay (NCATS)
Records with an inconclusive call do not appear. Activity calls are given as the source filed them. Calls follow the shape of the dose curve; as a rule, active = well fitted curve in the direction sought with a large enough effect; inconclusive = small, poorly fitted or top-dose-only effect, or another doubt; inactive = no such curve, though single readings can be large; an effect the other way counts as inactive or inconclusive.

How the values were obtained:
[1] = biological target: Furin (Homo sapiens) (UniProt P09958); test: Furin counterscreen qHTS for Zika virus inhibitors (AID 1347149); details: furin enzymatic counterscreen, fluorogenic substrate; series mostly up to 57.5 µM;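 also: purified recombinant full-length human furin enzyme at 5 nM; fluorescence gain from furin cutting a BOC-RVRR-AMC peptide substrate over 15 min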
Sequence of Furin (Homo sapiens) (P09958 whole entry, looked up): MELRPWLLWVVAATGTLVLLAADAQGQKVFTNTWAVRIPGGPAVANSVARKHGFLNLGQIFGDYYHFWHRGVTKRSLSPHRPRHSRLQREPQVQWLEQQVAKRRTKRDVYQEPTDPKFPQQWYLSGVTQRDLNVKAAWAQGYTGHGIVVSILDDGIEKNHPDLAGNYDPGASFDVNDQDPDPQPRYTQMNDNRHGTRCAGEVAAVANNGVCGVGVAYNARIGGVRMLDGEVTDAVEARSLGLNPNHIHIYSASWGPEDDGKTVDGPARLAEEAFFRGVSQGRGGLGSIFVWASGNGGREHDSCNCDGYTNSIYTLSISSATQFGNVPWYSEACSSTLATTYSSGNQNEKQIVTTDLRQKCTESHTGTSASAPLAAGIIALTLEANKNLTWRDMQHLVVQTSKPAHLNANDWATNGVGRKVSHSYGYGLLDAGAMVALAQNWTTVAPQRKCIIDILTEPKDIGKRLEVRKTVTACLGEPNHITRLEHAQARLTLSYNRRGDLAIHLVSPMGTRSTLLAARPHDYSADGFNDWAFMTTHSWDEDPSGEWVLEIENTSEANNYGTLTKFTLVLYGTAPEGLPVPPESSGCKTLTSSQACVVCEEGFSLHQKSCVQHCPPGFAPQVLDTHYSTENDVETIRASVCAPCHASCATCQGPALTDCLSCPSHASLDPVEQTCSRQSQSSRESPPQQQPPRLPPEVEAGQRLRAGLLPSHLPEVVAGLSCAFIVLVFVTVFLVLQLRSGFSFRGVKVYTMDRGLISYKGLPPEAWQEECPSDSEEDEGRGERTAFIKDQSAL
In short: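 Counterscreen measures cleavage of 2 microM BOC-RVRR-AMC, below its ~15 microM Km, by 5 nM full-length human furin at pH 7.0 after a 15-min compound preincubation. Inhibition derives from the 15-min fluorescence increase at 37C.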

[2] = test system: Zika virus NS2B-NS3 protease (linked construct); test: Confirmatory screen NINDS AMC qHTS for Zika virus inhibitors (AID 1347152); details: Purified linked NS2B-NS3, AMC substrate fluorescence; series mostly up to 56.6 µM;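 also: AMC fluorescence gain from cleaved Bz-Nle-KRR-AMC substrate over 15 min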
In short: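 Linked NS2B-NS3 protease, 1 nM, in 10 mM Tris-HCl pH 8.0, 0.01% Tween 20; compounds preincubated 15 min at room temperature. Nle-KRR-AMC 10 microM (Km 18.3 µM); 15-min fluorescence change (340/450 nm) fitted to 4-parameter Hill.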
Also: top concentration of the series differs between compounds; nearly all actives have a fitted effect of over 70% in size.

SMILES	outcome [1]	outcome [2]
CC(C)=CCN1CC[C@@]2(C)c3cc(O)ccc3C[C@@H]1[C@@H]2C	inactive	–
Oc1ccc([C@H]2CNCc3c2ccc(O)c3O)cc1O	inactive	inactive
